Inconclusive results are not listed. The source made the active and inactive calls. The call rests on the fitted dose curve; in most records, active means well fitted cell-killing curve with a large enough effect in the repeat runs; inconclusive means weak or mixed curves, or effect the other way; inactive means flat fitted curve, though single readings scatter.
Assay: Nuclear factor erythroid 2-related factor 2/antioxidant responsive element (Nrf2/ARE) small molecule agonists: qHTS cell viability counter screen in human keratinocytes (AID 1919968); further: nearly all actives have a fitted effect of over 55% in size
Settings: KeratinoSens HaCaT ARE cells viability, CellTiter-Fluor, 24 h; series mostly up to 92.4 µM; activity change, negative = cytotoxicity: at the top concentration
Source text: U.S. Tox21 Program National Center for Advancing Translational Sciences [NCATS] Division of Preclinical Innovation [DPI] U.S. Environmental Protection Agency [EPA] National Institutes of Environmental Health Sciences [NIEHS] National Toxicology Program [NTP] U.S. Food and Drug Administration [FDA] Tox21 Assay Overview: Oxidative stress has been implicated in the pathogenesis of a variety of diseases ranging from cancer to neurodegeneration. The antioxidant response element (ARE) signaling pathway plays an important role in the amelioration of oxidative stress. The KeratinoSens (Givaudan, Switzerland) is an in vitro test method which quantifies luciferase induction as a measure of activation of Keap1-Nrf2-antioxidationt/electrophile response element (ARE) dependant pathway in HaCaT human keratinocytes stably transfected with a selectable plasmid. The KeratinoSens assay is a cell-based assay with a reporter cell line to detect potential skin sensitizers by their ability to induce the Nrf2/ARE-response. The activation of the report gene under culture conditions can be detected by ONE-Glo Luciferase Assay System (Promega, Madison, WI). This cell line has been used to screen the Tox21 10K compound library to identify agonists that induce oxidative stress. The cytotoxicity of the Tox21 compound library against the KS-ARE cell line was tested in parallel by measuring the cell viability using CellTiter- Fluor assay system (Promega, Madison, WI) in the same wells.
Tox21 Assay Protocol Summary: HaCaT derived cell line KeratinoSens were dispensed at 1,500 cells/5uL/well in 1536-well white wall/solid bottom plates using a Multidrop Combi (ThermoFisher Scientific, Waltham, MA) dispenser. After the assay plates were incubated at 37 C/5% CO2 for 5 h, 23 nL of compounds dissolved in DMSO, positive controls or DMSO only was transferred to the assay plate by a pintool workstation (Kalypsys, San Diego, CA). The plates were incubated at 37 C/5% CO2 for 23 h, followed by addition of 1uL/well of CellTiter-Fluor reagent into the assay plates using a Flying Reagent Dispenser (Aurora Discovery, San Diego, CA) for cell viability readout that measures cytotoxicity. After 1 h incubation at 37 C/5% CO2 the fluorescence intensity was measured using a ViewLux (PerkinElmer, Shelton, CT) plate reader.
On the % scale 0 is the no-effect control and ±100 the full control effect; potency means the concentration at half of the fitted maximal effect.

Row | Compound | activity change, negative = cytotoxicity | Potency
1 | O=C(O)c1c(Cl)ccc(Cl)c1Cl | 0.643% (inactive) | –
2 | O=S(=O)(O)c1cc(I)c(O)c2ncccc12 | 9.6% [at 42.5 µM] (inactive) | –
3 | CCC(C)N (stereo not given) | 4.57% (inactive) | –
4 | Nc1ccn([C@H]2CS[C@@H](CO)O2)c(=O)n1 | 0.84% (inactive) | –
5 | O=C1Nc2ccc([N+](=O)[O-])cc2C1=O | -18.5% (inactive) | –
6 | CCCCNC1CC(C)(C)NC(C)(C)C1 | -29.5% (inactive) | –
7 | CC(=O)OC1C2(C)CCC(C2)C1(C)C (stereo not given) | 4.31% (inactive) | –
8 | NC1(c2ccc(-c3nc4ccn5c(=O)[nH]nc5c4cc3-c3ccccc3)cc2)CCC1 | – | 29.8 µM (active)
9 | CC(C)C[C@H]1C(=O)N2CCC[C@H]2[C@]2(O)O[C@](NC(=O)[C@@H]3C=C4c5cccc6[nH]c(Br)c(c56)C[C@H]4N(C)C3)(C(C)C)C(=O)N12 | -21.9% [at 42.5 µM] (inactive) | –
10 | CC/C=C1/OC(=O)c2ccccc21 | -1.08% (inactive) | –
11 | CN1C(C)(C)CC(O)CC1(C)C | 1.04% (inactive) | –
12 | c1ccc(Cc2ccccc2)cc1 | -5.53% (inactive) | –
13 | NC(=O)c1c(Cl)cccc1Cl | 2.39% (inactive) | –
14 | O=C(O)COC(=O)Cc1ccccc1Nc1c(Cl)cccc1Cl | -0.136% [at 42.5 µM] (inactive) | –
15 | CCO[Si](CCC1CCC2OC2C1)(OCC)OCC (stereo not given) | 2.3% (inactive) | –
16 | CCCCCCOC(=O)NC(=N)c1ccc(NCc2nc3cc(C(=O)N(CCC(=O)OCC)c4ccccn4)ccc3n2C)cc1 | -12.7% [at 42.5 µM] (inactive) | –
17 | C=C(C)C(=O)OCCCCCCCCCCCCCCCCCC | 0.16% [at 19 µM] (inactive) | –
18 | CCc1ccc(C)cc1 | 0% (inactive) | –
19 | CC1(C)[C@@H](O)CC[C@]2(C)[C@H]3C(=O)C=C4[C@@H]5C[C@@](C)(C(=O)O)CC[C@]5(C)CC[C@@]4(C)[C@]3(C)CC[C@@H]12 | – | 67.8 µM (active)
20 | CCN(Cc1cccc(S(=O)(=O)O)c1)c1ccc(C(=C2C=CC(=[N+](CC)Cc3cccc(S(=O)(=O)O)c3)C=C2)c2ccc(O)cc2S(=O)(=O)[O-])cc1 | – | 33.1 µM (active)

Row | Compound | activity change, negative = cytotoxicity | Potency
21 | CC(O)C1CCCCC1 (stereo not given) | -2.53% (inactive) | –
22 | CCCn1cc[n+](C)c1C | 9.85% (inactive) | –
23 | CNc1ncnc2nc[nH]c12 | 0.62% (inactive) | –
24 | CCCCNCCCC | 0.396% (inactive) | –
25 | COC(C)(C)OC | 3.54% (inactive) | –
26 | NC(=O)Nc1nc2ccccc2[nH]1 | 0.927% (inactive) | –
27 | CC(C)(C)C(=O)CCc1ccc(Cl)cc1 | 0.76% (inactive) | –
28 | C=CC(=C)CCCC(C)(C)OC(C)=O | -1.83% (inactive) | –
29 | C[C@@H]1C[C@H]2[C@@H]3C[C@H](F)C4=CC(=O)C=C[C@]4(C)[C@@]3(F)[C@@H](O)C[C@]2(C)[C@@]1(O)C(=O)CO | -7.38% [at 42.5 µM] (inactive) | –
30 | CO/N=C(/C(=O)N[C@@H]1C(=O)N2C(C(=O)OCOC(=O)C(C)(C)C)=C(C)CS[C@H]12)c1csc(N)n1 | -0.433% [at 42.5 µM] (inactive) | –
31 | CCCCNc1cc(C(=O)O)cc(S(N)(=O)=O)c1Oc1ccccc1 | 0.926% [at 42.5 µM] (inactive) | –
32 | CC/C=C\CCOC(C)OCC (stereo not given) | -3.3% [at 42.5 µM] (inactive) | –
33 | CCCCN(CCCC)CCC(O)c1cc2c(Cl)cc(Cl)cc2c2cc(C(F)(F)F)ccc12 (stereo not given) | – | 21.1 µM (active)
34 | CCCC(=O)OC/C=C(\C)CCC=C(C)C | 1.18% (inactive) | –
35 | O=C(OCC(COC(=O)c1cccnc1)(COC(=O)c1cccnc1)COC(=O)c1cccnc1)c1cccnc1 | 11.1% [at 42.5 µM] (inactive) | –
36 | CC1=Nc2ccccc2C1(C)C | 3.25% (inactive) | –
37 | Oc1cc2ccccc2c2ccccc12 | – | 13.7 µM (active)
38 | N/C(=N\N=C\c1ccc(Cl)cc1)N/N=C/c1ccc(Cl)cc1 | – | 26.6 µM (active)
39 | CC(C)N(c1ccccc1)C(C)C | -2.59% (inactive) | –
40 | CCN=C1C=CC(=C(c2ccc(N(CC)CC)cc2)c2ccc(N(CC)CC)cc2)c2ccccc21 | – | 19.2 µM (active)

Reference: PubChem BioAssay (Tox21)
